In the supplement of paper PMC10681739:

Columns and labels:
ETS1 [1] = biological target: T1, ETS1 (UniProt P14921); assay: ETS1 binding intensity (PBM fluorescence), ETS1 alone (arbitrary fluorescence units); higher = stronger binding; conditions: ETS1 concentration 1 nM; RUNX1 concentration 0 nM
T1 sequence: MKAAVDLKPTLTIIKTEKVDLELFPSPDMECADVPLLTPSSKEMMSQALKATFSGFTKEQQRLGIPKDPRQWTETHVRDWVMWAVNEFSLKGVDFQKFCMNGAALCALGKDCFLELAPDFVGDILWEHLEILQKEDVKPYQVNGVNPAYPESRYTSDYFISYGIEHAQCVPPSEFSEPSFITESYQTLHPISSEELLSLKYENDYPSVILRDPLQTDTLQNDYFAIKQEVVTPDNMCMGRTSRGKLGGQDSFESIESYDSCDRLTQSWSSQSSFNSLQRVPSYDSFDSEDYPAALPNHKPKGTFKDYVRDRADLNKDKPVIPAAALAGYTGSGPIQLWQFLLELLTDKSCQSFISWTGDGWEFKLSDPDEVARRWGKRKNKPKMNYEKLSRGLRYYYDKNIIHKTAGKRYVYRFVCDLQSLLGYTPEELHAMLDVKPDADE

RUNX1 [2] = biological target: RUNX1 (UniProt Q01196); assay: RUNX1 binding intensity (PBM fluorescence), RUNX1 alone (arbitrary fluorescence units); higher = stronger binding; conditions: RUNX1 concentration 2 nM; ETS1 concentration 0 nM
Experimental: (§1)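 Cooperative gcPBM on 36-bp genomic probes with neighbouring ETS1 and RUNX1 sites. Recombinant human RUNX1 (2 nM) was incubated alone or with ETS1 (25 nM) and detected with anti-RUNX1 antibody plus Alexa488 secondary. Values are medians over 4 replicate spots; the RUNX1+ETS1 data were normalised to the RUNX1-only data. The probes sit in constant array flanks that are not printed.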

ETS1 [3] = biological target: T1, ETS1; assay: ETS1 binding intensity (PBM fluorescence) in presence of RUNX1, normalised to ETS1-only experiment (arbitrary fluorescence units); higher = stronger binding; conditions: ETS1 concentration 1 nM; RUNX1 concentration 25 nM
RUNX1 [4] = biological target: RUNX1 (UniProt Q01196); assay: RUNX1 binding intensity (PBM fluorescence) in presence of ETS1, normalised to RUNX1-only experiment (arbitrary fluorescence units); higher = stronger binding; conditions: RUNX1 concentration 2 nM; ETS1 concentration 25 nM
Experimental: as §1
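For RUNX1 binding intensity (PBM fluorescence) in presence of ETS1, normalised to RUNX1-only experiment in this document: Full-length recombinant human ETS1 or RUNX1 bound to double-stranded 36-bp genomic probes on microarrays, detected by protein-specific primary antibody and Alexa488 secondary, spot fluorescence as median of four replicate spots.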
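For RUNX1 binding intensity (PBM fluorescence), RUNX1 alone in this document: Full-length recombinant human RUNX1 bound to double-stranded 36-bp genomic probes on a high-density microarray, scored as Alexa488 fluorescence per spot via anti-RUNX1 antibody, median of four replicate spots.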

Chain of RUNX1 (Q01196 whole entry): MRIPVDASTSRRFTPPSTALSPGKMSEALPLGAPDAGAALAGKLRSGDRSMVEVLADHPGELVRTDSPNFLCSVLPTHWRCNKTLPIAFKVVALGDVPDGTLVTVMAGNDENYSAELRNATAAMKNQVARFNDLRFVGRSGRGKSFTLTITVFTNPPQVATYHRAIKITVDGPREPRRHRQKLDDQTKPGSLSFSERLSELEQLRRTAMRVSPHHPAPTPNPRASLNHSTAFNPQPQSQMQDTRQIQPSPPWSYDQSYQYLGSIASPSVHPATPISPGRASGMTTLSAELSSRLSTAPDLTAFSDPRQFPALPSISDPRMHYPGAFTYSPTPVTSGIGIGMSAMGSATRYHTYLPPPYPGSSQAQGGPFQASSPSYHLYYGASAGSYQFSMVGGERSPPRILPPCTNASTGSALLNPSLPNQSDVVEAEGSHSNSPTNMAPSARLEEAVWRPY

Sequence | ETS1 binding intensity (ETS1 [1]) | RUNX1 binding intensity (RUNX1 [2]) | ETS1 binding intensity (ETS1 [3]) | RUNX1 binding intensity (RUNX1 [4])
GGGCCCACATCCGGCGCGCGCAACCGCAGCCTACTG | 1120 | 2530 | 6540 | 13100
GCAGCCCAGCTTCCTGCAGACCAAAACCACAAGCAG | 542 | 1390 | 2540 | 4140
TCTCCTTTCAGGAAGCTGCACCCAAACCACCCTCAG | 606 | 996 | 610 | 949
TCTCTACTTCCCATTATTTCTGTGGTTAATTTCACC | 369 | 10400 | 986 | 13500
GGGCCAGAGACGCCGGAAGTGACCGCGCGGTGCGCC | 11700 | 729 | 18400 | 1210
CTGAAGAGGAAATGTATTCCTCATGTTGTGGTTGGC | 742 | 860 | 1980 | 878
AAAGCAAACAGGAAGTGCTGTGGTAACAAGGCCCCA | 6830 | 728 | 14500 | 1820
GACTTCCTGTTGAAGATTGGCCTCTGCGGTACCACG | 951 | 2700 | 2350 | 9740
TACATAGGCGGAAGTGGCCTGCGGGCGCCGGAGTTG | 3980 | 714 | 9480 | 1710
GTCTTCCTTCCTGAGAATCTTAACCACCAGCTTGCC | 434 | 1350 | 483 | 2050
GTGGGGGTGACAGGATGCGGGTAGAGGGCTCAGCCA | 1950 | 909 | 2770 | 1460
CTGTCCGCGACATCCGGGACCTGCGGGACCGCCGAT | 1250 | 765 | 1470 | 1760
GCAGAACCAGAAACAGGATGTGGGTTCCCCTTTAAG | 7390 | 826 | 18900 | 4550
AGATGCAAACACAGGAAACTTGTGGTCTATGCTGCT | 1800 | 803 | 7450 | 1160
AGCTTGCCGGAAGCTGGTTGTTCGCTGCGGCGACCA | 4100 | 705 | 4380 | 1220
AAGTGGAGAGCGGAAGTGAGCTGTGGGTGACTGCAG | 6780 | 759 | 8400 | 1240
CAGCAAAAGGCAGGATGTGGTTAAAACTGTGCTCTG | 4320 | 1110 | 29000 | 17100
TCCTCCCACGGGAAGTGCCGTAGGACCGCAGCCCGA | 870 | 812 | 1170 | 1020
AGCTGCTGTTTTCCGGCTGCGGCACTGGATGAAGGA | 498 | 711 | 422 | 1350
GCGATCGGAGCGGAAGTGGAGCTACCGCCACCGCCG | 7540 | 819 | 8910 | 1290
TGACGGCAGGCAGGATGTGGTGAGACAAATCCACTC | 4070 | 904 | 8840 | 2660

Sequence | ETS1 binding intensity (ETS1 [1]) | RUNX1 binding intensity (RUNX1 [2]) | ETS1 binding intensity (ETS1 [3]) | RUNX1 binding intensity (RUNX1 [4])
GCAACTGAACAGGAAACTAAAAAACCACAACACTTA | 1400 | 1900 | 15600 | 7890
CAAAGTGATGGGGGAAATGGTTGTGGTTTTGGGTGG | 553 | 1180 | 3760 | 1500
AGTTTCTCAGCTTCCTGTGTGGTTTTCTTGATCTGC | 1480 | 1620 | 2630 | 4280
TCCCGGCGTTCTTCCGCTGGCTCAGCCGCAAGTACC | 573 | 818 | 822 | 1170
ATCTTAAGTGTTTCCTGACACCACAAATCCCCAAAC | 501 | 1020 | 507 | 1020
AACAACAGGATGCTCTCTAGTCTAACAGTGGTAACA | 847 | 866 | 820 | 1020
AAATACCAGCCCACTTCCTGTGGCTTTGATCTGCAG | 2090 | 855 | 3340 | 5090
TTTGAGCGGGCAGGATGTGGTGACAATGATACTGCA | 4280 | 750 | 8140 | 2370
CACCGCCGGAGTCCCGGATGTGGTTGCTAGGGCAGC | 5070 | 767 | 14900 | 3280
GTTCTCCTTCCTGTGCCGAGTGTGGTTTGCTATCAA | 580 | 1250 | 622 | 2400
TCTGGAGAAGCAGGATGTGGTTTGCAAGAGGCTTGC | 4750 | 774 | 16700 | 4750
TGAGAGTAAAAAGGATGTGGTTTCCTTTCATTTTTT | 1580 | 927 | 6790 | 2430
CCTCACTAACATCCTGTTGAGGTGTCCCACAAACCA | 1110 | 801 | 1090 | 1490
GCCACTTCCTGGAAAACAGTAATTACCACACGTCTC | 464 | 1100 | 546 | 2160
GAAGGTTGTAGAGGAAGTGGTTTGTTCTTCCTCCTG | 2670 | 837 | 4070 | 1640
GGCATTCACTTCCGGTCTGGGGCCTGCGGCGGCGGC | 18600 | 793 | 19400 | 2260
ACCGGATGCCGGGGCACCGCCAGATGTGGCCACGAG | 1500 | 746 | 1730 | 941
CAAGCACATTACGGAAGAGGCTGACCGCAAATACGA | 595 | 4550 | 6680 | 6950
TCCCTCCTTCCGCTCTGGTTTTGTGGTTGCTTGCTG | 902 | 1490 | 1620 | 3330
CTAGCTGTGGACAGGAAACGAGTGGTTTTTGTGATC | 5270 | 740 | 8040 | 1400
TCTGGCTTCCTGTCTTAATAGGGCTTTGTGGTGTGC | 762 | 832 | 1080 | 2040

Sequence | ETS1 binding intensity (ETS1 [1]) | RUNX1 binding intensity (RUNX1 [2]) | ETS1 binding intensity (ETS1 [3]) | RUNX1 binding intensity (RUNX1 [4])
GGAGCAAGGATGACAGGATGTGGCTTAGGGGGAGGC | 5020 | 708 | 7820 | 1000
ACAACTTCCTGTGGGATTTTTGGTGTCTGCGGCTCA | 818 | 811 | 858 | 2810
TGGTTTCCGGGCTGGGGTTAGAATAGGCCACAAGGT | 494 | 787 | 536 | 1740
CAAGAGGAACCGGAACTTTGGAAACCACATTCTTAT | 1400 | 911 | 4800 | 1480
ACAGCTCACACAGGAAATACAAACCTCAAAAAGCAA | 2600 | 1070 | 7480 | 1670
AGAAAAGGAAATGGTGGGCTGCACACCACAGCTCAC | 477 | 728 | 461 | 1130
GTTGGGGTGCGTGTAGGATGTGGTCTGGGATGATTA | 599 | 1050 | 2610 | 867
TGGGGTGGTGACATGGGATGTGGTTTTGGGGTTGCA | 510 | 974 | 3860 | 1070
GCTGCAAGGCGGAAGCAGCGCGGTCGGACGGGCATG | 1650 | 721 | 2400 | 997
TCTCTTCCTGTGATGGAAATACATTGAGGTTTGCGA | 523 | 787 | 743 | 1740
TACCAACAGGAATCTTTGGGGTCTAAACCGCAAACA | 481 | 3800 | 2160 | 5090
TAACTACTTCCTTTTACTATCTACCACAATTTAATT | 516 | 1620 | 510 | 2810
TCCCCACACTTCCGGCCCCGCCCGCACAGCCGCACC | 3270 | 1130 | 4360 | 5780
TGGGGCTCTTCCTGCTTATGTGACCACAGCACCTTG | 402 | 936 | 679 | 1760
GGAGAGTTGACTTCCGGCGGCTTGTGGGAGTGCTGG | 2740 | 771 | 2640 | 1820
GGACCCAGCAGAGGATGTGGTTACAGGGCCATGATA | 720 | 836 | 5450 | 2170
AACTTCCGAGGGAACTAACTGGTTTTAACCACATTG | 367 | 886 | 923 | 1190
GCCCGCGGCTCCGGAAGCGGCTGCGGCCCCGACCGG | 3000 | 678 | 3860 | 1040
TCCCCTTTCCGGGAAGGGTTGGGGATCTGACCACGT | 437 | 728 | 498 | 1320
TTCTTCACTTCCTTCTCTCCGTGGTTTCGCCATTAG | 513 | 2260 | 436 | 3130
GTTGTCTTGCCCAAAGGAAGTGGTTACTAGACCAGA | 1770 | 793 | 4870 | 1490

Sequence | ETS1 binding intensity (ETS1 [1]) | RUNX1 binding intensity (RUNX1 [2]) | ETS1 binding intensity (ETS1 [3]) | RUNX1 binding intensity (RUNX1 [4])
CCATTCTTCCGGTGGAGATGGCTGCGGCCGTGGCGG | 568 | 714 | 588 | 2240
GTAAATAAAGAGGAAGTCCCTATGCGGGGGATGGGG | 1910 | 850 | 2060 | 884
CAACAACCGGAAGTGGGGCGGGCCGCAGTACCCGCC | 14900 | 701 | 15800 | 3010
AATGGGCTTGGTTTCCTGTGGGTTTGTAGCTTTGTA | 519 | 899 | 685 | 2120
TGCAAGAGGAAGCTGGGGTTTGTGGTTCATGTTTTG | 528 | 874 | 1000 | 1390
CTGCCTGGCACAGGATGTGGTCATTTGTGCTGAGGA | 5880 | 730 | 17900 | 4420
ATGCCTGTAGGAGGATGTGGTTTCTACACAACTCTG | 981 | 926 | 5640 | 1400
GTGGGTTTAGGATATGGGTGTGGTTTCTAATTGTCT | 428 | 885 | 653 | 1020
GCACTCATTTCCTGTCCCCTGTGGTTTAAAGGTTTT | 1990 | 1260 | 4620 | 4770
AGAAGCAGGCATGCAGGATGTGGTTAGTGCATGGTA | 2230 | 900 | 17400 | 3740
CACTTCCTGCCCTCTTCCACTTTCAAAACCACATCA | 869 | 4540 | 1850 | 9880
CCAGACCCGGCGGAACTACCGTGCCCACAAGGCAGC | 396 | 876 | 564 | 894
ATAAACAGGAAGCTGAGTATGTGACCACAGACATTC | 1670 | 840 | 5200 | 1630
TGGGAACTTCCTGTGGAGGAGTGCATTGTGGGACTT | 851 | 686 | 726 | 1630
TTTCTGAAACCCTCAGGATGTGGGTTTTCACACTGT | 1310 | 800 | 6900 | 1100
AGATTTTGTCTTCCTGTTGTGGCAACATCTGTAGAA | 521 | 1210 | 406 | 1520
GCGCGGCGCGACCGGACGCTGCGGGCGGGGAAGAGG | 3230 | 734 | 5990 | 929
CTTGGCGGAAGTGGTGTGGGGGAGGTAGCCCGCAGT | 1840 | 753 | 5600 | 3460
